Measurements as given in PubChem BioAssay AID1981 (Southern Research Specialized Biocontainment Screening …, 2009).
The campaign covered roughly 2,200 compounds. About 480 (22%) were called active. Not all results are given here. Results with a measured potency or affinity are listed apart. Unmarked numbers belong to inactive results. The rule behind the calls is not given here.

assay: S. Typhimurium GFP fluorescence dose response in modified counterscreen for PhoP regulon inhibitor project (AID 1981); settings: 4 h; series mostly up to 150 µM; inhibition: at the top concentration;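 note: 0% = induced DMSO wells and 100% = uninduced wells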

Compound | inhibition [%]
CC(CO)(CO)NCc1ccc(-c2ccccc2)cc1 | -6.59
Cc1cc(C(=O)NCc2ccco2)no1 | 4.98
Cc1cc(SCC(N)=O)nc(SCC(=O)c2ccccc2)n1 | -20.2
COc1ccccc1NS(=O)(=O)c1cccc(C(=O)N/N=C/c2c(C)nn(-c3ccccc3)c2N2CCCC2)c1 | 26.4
CCC(C)n1c(O)c(C(c2ccccn2)c2c(O)n(C(C)CC)c(=S)[nH]c2=O)c(=O)[nH]c1=S (centres undefined) | -10.1
Cn1c(=O)c(=O)n(C)c2cc(S(=O)(=O)Nc3ccc4c(c3)OCCO4)ccc21 | 5.3
Cc1ccc(N(CC(=O)Nc2cccc(C)c2)S(=O)(=O)c2cccc3nonc23)cc1 | -13.7
Nc1cc(N2CCCCC2)c(Cl)cc1[N+](=O)[O-] | 2.22
CCOc1ccc(-c2noc(CCCC(N)=O)n2)cc1OC | -23.5
CCOc1ccc(/C=C/C(=O)Nc2ccc(OC)cc2[N+](=O)[O-])cc1 | -7.63
Nc1ccc(N(c2ccccc2)c2ccc(N)cc2)cc1 | 34.6
Cc1ccccc1C(=O)N(C)Cc1ccccc1 | -6.23
CCC(CC)c1nnc(NC(=O)Oc2ccccc2)s1 | 0.33
CCOCc1nnc(NC(=O)COC)s1 | -11.1
Cc1cc(C=O)c(C)n1-c1ccc(Oc2ccc([N+](=O)[O-])cn2)cc1 | -14.5
CCCn1nnc(NC(=O)c2ccc(Br)o2)n1 | -3.29
COc1ccc(CCNC(=S)Nc2cccc3ccccc23)cc1 | -13.8
c1ccc2c(CCNCc3ccc4c(c3)OCO4)c[nH]c2c1 | 4.11
Brc1cccc(CNCc2cccs2)c1 | 10.1
Fc1ccc(CCNCc2cccc(Cl)c2)cc1 | -5.69
COc1ccccc1CNc1nc2nc(C)c(C)c(=O)n2[nH]1 | 7.23
COc1cc(CNCc2cccs2)cc(Br)c1OC | -1.87
CCN(C(=O)COc1cc(=O)n(CC)c2ccccc12)c1cccc(Cl)c1 | 3.2
CCN(CC)S(=O)(=O)c1ccc2c(c1)nc(SCC(=O)N1CCOCC1)n2-c1ccccc1OC | 1.44
O=c1ccc2ccc(Oc3ccc([N+](=O)[O-])cc3[N+](=O)[O-])cc2o1 | 12.6

Compound | inhibition [%]
O=C(CCN1CCc2ccccc2C1)Nc1ccccc1F | -10.2
CCCc1nc2c(o1)CC(CC(C)SCC)CC2=O (centres undefined) | -6.99
COc1ccc(S(=O)(=O)Nc2ccc(F)c(F)c2)cc1Cl | 4.83
S=C(NCc1cccnc1)Nc1ccc(Cl)c(Cl)c1 | 8.92
CCc1cccc(C)c1NC(=S)NCc1cccn1C | -0.7
COC(=O)C1=C(CSc2nc3ccccc3o2)NC(=O)NC1c1cc(C)ccc1C (centres undefined) | 13.2
CCn1c(SCc2nc3scc(-c4ccccc4)c3c(=O)[nH]2)nnc1-c1cccs1 | 18.2
COc1ccc2c(c1)OC1=C(C(=O)CCC1)C2C1=C(O)CCCC1=O (centres undefined) | 7.41
O=C(NNc1nc(-c2ccccc2)cs1)c1ccccc1 | -3.2
CC(=O)Nc1cccc(-c2csc(Nc3ccccn3)n2)c1 | -1
c1ccc(CN2CCN(c3nc(-c4ccccc4)nc(-n4ccnc4)n3)CC2)cc1 | -2.93
C#CCOc1ccc(/C=N/O)cc1Cl | -3.25
Cc1ccc(-c2csc(=S)n2CC(=O)OCC(=O)NCc2ccco2)cc1 | -8.25
N#Cc1ccc(C(c2nnnn2CCc2ccccc2)N2CCCCCC2)cc1 (centres undefined) | -15.7
Cc1ccc(S(=O)(=O)NNC(=O)c2ccc(O)cc2)cc1 | 1.15
CC1(C)SC(=S)N(NC(=O)Nc2ccccc2)C1N(O)C(=O)Nc1ccccc1 (centres undefined) | 7.41
O=C(CCN1CCCCC1)NCC1OCCc2ccccc21 (centres undefined) | -20.4
S=C(Nc1cccc(Cl)c1)Nc1cccc2cnccc12 | -24.1
CCc1nc2cc(Cl)c(Cl)cc2[nH]1 | 12
Cc1cccc(N2CCN(CC(=O)Nc3nccs3)CC2)c1C | -2.79
CCCOC(=O)Oc1ccc2c(=O)c(Oc3cc(C)cc(C)c3)coc2c1 | -16.2
COC(=O)c1ccccc1Oc1cnc2ccccc2n1 | 3.05
CCOC(=O)c1c(/N=C/c2ccc(O)cc2O)sc2c1CCC2 | -1.93
Cc1cccc(Nc2ncccc2C(=O)NCc2cccs2)c1C | -4.09
Cc1ccccc1NC(=O)c1sc2nc3c(c(-c4ccco4)c2c1N)CCC3 | -2.93

Compound | inhibition [%]
O=C(Nc1nc2cc3c(cc2s1)OCO3)C1=COCCO1 | -14.7
COc1ccc(/C=C/C(=O)NC(=S)NNC(=O)c2cnccn2)cc1 | 6.18
N#Cc1c(NC(=O)c2cnccn2)sc2c1CCCC2 | -12.6
COc1ccc(N2CCN(C(=O)CN(c3cccc(Br)c3)S(C)(=O)=O)CC2)cc1 | 0.41
NC(=O)CCc1c[nH]c2ccccc12 | -14
Cc1ccc2c(c1)[nH]c1c(N3CCN(Cc4ccccc4)CC3)ncnc12 | -14.9
O=C(CCCOc1ccccc1)N1CCCc2ccccc21 | 6.17
CCc1nc(SCC(=O)N2CCCc3ccccc32)c2oc3ccccc3c2n1 | 4.7
O=C(CN1CCN(Cc2ccccc2)CC1)c1c[nH]c2ccccc12 | -2.5
O=C(Nc1ccc(S(=O)(=O)N2CCCC2)cc1)c1ccc(CN2CCc3ccccc3C2)cc1 | 2.53
CC1CC(C)CN(CCCNC(=O)C2CCC(=O)N2C2CCCC2)C1 (centres undefined) | -16.3
CCc1ccc(NC(=O)c2noc3c2CCc2ccccc2-3)cc1 | -5.12
CCSc1nnc(NC(=O)Cc2cccc(OC)c2)s1 | -15.9
Nn1c(COc2cccc(Br)c2)nnc1SCC(=O)N1CCc2ccccc2C1 | -19.6
CCCc1cc(=O)oc2cc(OCC(=O)N3CCc4ccccc43)ccc12 | -17.5
O=[N+]([O-])c1cccc(CN(CCO)Cc2ccccc2)c1 | 2.79
COCCNC(=O)c1ccccc1NS(=O)(=O)c1ccc(Br)s1 | -10.8
CCOc1ccc(OCc2ccc(C(=O)N3CCc4ccccc4C3)o2)cc1 | 2.33
O=C(OCc1nnc(-c2ccccc2)o1)c1ccc(S(=O)(=O)NCc2ccco2)cc1 | -7.31
COc1ccc(Cl)cc1NC(=O)C(C)OC(=O)c1ccc(NS(=O)(=O)c2ccc3[nH]c(=O)[nH]c3c2)cc1 (centres undefined) | 33.5
c1ccc2c(c1)CCN(c1ncnc3c1[nH]c1ccccc13)C2 | 5.41
O=C(C(=O)N1CCc2ccccc2C1)N1CCc2ccccc2C1 | -2.68
CC(C)(C)c1ccc(C(=O)NC(=S)NCc2cccnc2)cc1 | -9.06
CCn1c2ccccc2c2cc(NC(=O)C(C)Oc3ccccc3)ccc21 (centres undefined) | -7.23
